# Whole data set: some 33,000 sequences, median “E-score (-0.5 to 0.5)” near -0.054, cut for the highest 2% near 0.39. The entries come from a sample that favours the highest values as a whole.
# Target: Ylr278c (UniProt Q05854)
# Experiment: PBM E-score (8-mer binding enrichment) (E-score (-0.5 to 0.5)); higher = stronger / more preferred TF binding
# Settings: protein concentration: 200 nM; construct: GST-DNA-binding domain
# Protocol: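 Universal 'all 10-mer' protein binding microarrays (Agilent AMADID 015681) probed with GST-tagged S. cerevisiae TFs (full-length or DBD) made by in vitro transcription/translation (PURExpress), about 100-200 nM. Bound TF was detected with fluorescent anti-GST. Each ungapped 8-mer (which stands for itself and its reverse complement) is scored by the PBM enrichment score (E-score), a modified Wilcoxon-Mann-Whitney statistic from -0.5 to +0.5, computed with the Universal PBM Analysis Suite. Scale: above 0.35 generally sequence-specific binding.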
# UniProt Q05854, sequence (Q05854 whole entry): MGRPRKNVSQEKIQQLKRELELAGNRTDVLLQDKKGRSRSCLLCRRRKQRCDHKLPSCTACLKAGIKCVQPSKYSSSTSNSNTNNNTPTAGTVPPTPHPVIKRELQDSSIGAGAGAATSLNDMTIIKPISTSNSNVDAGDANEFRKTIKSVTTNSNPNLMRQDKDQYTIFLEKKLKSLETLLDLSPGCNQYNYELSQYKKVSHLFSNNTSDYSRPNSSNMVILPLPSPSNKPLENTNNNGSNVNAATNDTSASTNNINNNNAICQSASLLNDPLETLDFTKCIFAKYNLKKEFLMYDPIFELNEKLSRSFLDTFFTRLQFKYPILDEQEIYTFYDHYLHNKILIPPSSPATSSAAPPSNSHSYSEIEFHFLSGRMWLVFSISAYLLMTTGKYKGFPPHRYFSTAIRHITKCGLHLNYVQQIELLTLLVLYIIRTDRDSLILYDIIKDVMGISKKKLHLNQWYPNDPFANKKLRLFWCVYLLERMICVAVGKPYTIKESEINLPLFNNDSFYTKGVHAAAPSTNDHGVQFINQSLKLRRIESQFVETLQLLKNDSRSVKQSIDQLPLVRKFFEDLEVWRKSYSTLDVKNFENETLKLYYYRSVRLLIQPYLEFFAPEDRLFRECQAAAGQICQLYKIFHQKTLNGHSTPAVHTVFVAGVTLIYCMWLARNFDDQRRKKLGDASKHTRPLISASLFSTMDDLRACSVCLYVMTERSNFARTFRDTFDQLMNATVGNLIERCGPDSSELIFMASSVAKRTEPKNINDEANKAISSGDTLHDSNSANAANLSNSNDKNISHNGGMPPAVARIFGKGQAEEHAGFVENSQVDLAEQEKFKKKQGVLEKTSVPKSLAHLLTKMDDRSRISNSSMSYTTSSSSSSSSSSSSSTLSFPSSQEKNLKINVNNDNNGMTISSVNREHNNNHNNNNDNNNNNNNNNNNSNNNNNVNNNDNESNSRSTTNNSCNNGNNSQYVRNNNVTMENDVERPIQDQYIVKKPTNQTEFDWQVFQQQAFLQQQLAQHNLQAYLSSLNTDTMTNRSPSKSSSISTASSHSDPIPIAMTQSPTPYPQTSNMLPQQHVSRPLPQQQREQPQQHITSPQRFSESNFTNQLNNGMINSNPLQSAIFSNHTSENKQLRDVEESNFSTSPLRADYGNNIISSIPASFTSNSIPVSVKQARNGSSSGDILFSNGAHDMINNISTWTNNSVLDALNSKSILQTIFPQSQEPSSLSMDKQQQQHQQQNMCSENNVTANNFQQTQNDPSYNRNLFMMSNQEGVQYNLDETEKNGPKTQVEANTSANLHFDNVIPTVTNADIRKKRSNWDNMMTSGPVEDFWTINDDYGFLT
row,Sequence,PBM E-score
1,GGACACAC,0.149
2,CCGGGGCG,0.42
3,GGCGGAAC,0.349
4,TAGCCATA,-0.329
5,GACCGGAA,0.389
6,CCTGAAGA,-0.0995
7,GGGACTTA,-0.0692
8,AGCTCCTG,-0.0626
9,GAGACTCC,0.249
10,TTCCGAAA,0.43
11,CTTCAACC,-0.0749
12,ATCGAAAG,-0.0309
13,ACATCGAG,-0.288
14,AGAGATTG,-0.112
15,AGGAGTGA,-0.0619
16,ACTGTTGC,0.0649
17,CCCGGCGG,0.396
18,CTCTCCGC,0.325
19,ACCGCGGG,0.299
20,AGTTCACC,0.126
21,CTGGAATC,-0.0172
22,AAATTCAA,0.0115

row,Sequence,PBM E-score
1,CGTTAGAC,-0.0149
2,ATTCCCAA,-0.06
3,AGGATTCC,-0.00339
4,CGACTCCC,0.0244
5,AGAGCGGA,0.254
6,CCCCGCAA,0.225
7,CTCGGAAG,0.303
8,CCCTTTCG,0.116
9,AACGGAGG,0.3
10,ACCTCAAT,-0.178
11,CTATCTGA,-0.328
12,CCAACAAA,-0.142
13,CTGAGCAG,-0.238
14,CGGGCGGA,0.405
15,CTGCTTTA,0.0716
16,AATTAACA,-0.128
17,ATTCCGAG,0.445
18,CTATAGAC,-0.167
19,AGTATCAC,-0.0655
20,TCTGCACA,0.0219
21,CCTTCTGC,-0.136
22,AGCTTAAG,-0.229

row,Sequence,PBM E-score
1,TAGTCATA,-0.145
2,AGGTAGCA,-0.197
3,CGGACCGA,0.409
4,CCACTGAA,0.0461
5,GGACCGGA,0.442
6,AAGGTCCA,-0.124
7,AGGTGTCG,0.0347
8,CCACCGAA,-0.0526
9,ATTCTAGA,-0.171
10,TCCGGAAA,0.456
11,CCGCCGCC,0.304
12,AACGCGGA,0.397
13,AATCCGGC,0.425
14,CCCCTGAA,-0.144
15,ACGGAGTC,0.398
16,ATACGGAC,0.242
17,AACTCGGA,0.392
18,CCAGTAGG,-0.101
19,CCGTCGTA,0.0447
20,AATCTCCT,0.0721
21,CGGCTGGA,0.0769
22,CATAGGAC,-0.146

row,Sequence,PBM E-score
1,GGGCTCAA,-0.00819
2,TCCCTTAA,-0.263
3,CAACCGGC,0.27
4,GCCGGGCA,0.304
5,AAAGAGTG,-0.158
6,ATAGTCCG,0.413
7,CGGAATCA,0.39
8,GGGAGCGA,-0.116
9,CGACCGGA,0.409
10,ATTTCCGC,0.397
11,CATGCGGA,0.317
12,AGTTCCGG,0.433
13,AACGGAGT,0.448
14,AACCCGGC,0.313
15,GCCCGGGC,0.356
16,AGGTCCAG,-0.113
17,GGGATATA,0.151
18,AATCGGTG,0.126
19,CATCGGTC,0.15
20,CCCCCGGG,0.296
21,ACTCCCAT,-0.16
22,GAAATGAC,-0.0184

# Reference: the supplement of paper PMC3334620
